Hit rate of the full screen: of about 310,000 compounds, about 14,000 (4.5%) showed an effect of 50% or more. The effect is printed as a negative number. This is one part of a sample in which strong results are shown more often than they occur.
Biological target: human ether-à-go-go-related gene (hERG) potassium channel (human, UniProt Q12809)
Assay: primary screen, population patch clamp on CHO cells stably expressing hERG; higher = less effect of the substance
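Also: peak tail current of the secondary pulse compared with the same well before compound.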

human ether-à-go-go-related gene (hERG) potassium channel, sequence (Q12809 whole entry, looked up): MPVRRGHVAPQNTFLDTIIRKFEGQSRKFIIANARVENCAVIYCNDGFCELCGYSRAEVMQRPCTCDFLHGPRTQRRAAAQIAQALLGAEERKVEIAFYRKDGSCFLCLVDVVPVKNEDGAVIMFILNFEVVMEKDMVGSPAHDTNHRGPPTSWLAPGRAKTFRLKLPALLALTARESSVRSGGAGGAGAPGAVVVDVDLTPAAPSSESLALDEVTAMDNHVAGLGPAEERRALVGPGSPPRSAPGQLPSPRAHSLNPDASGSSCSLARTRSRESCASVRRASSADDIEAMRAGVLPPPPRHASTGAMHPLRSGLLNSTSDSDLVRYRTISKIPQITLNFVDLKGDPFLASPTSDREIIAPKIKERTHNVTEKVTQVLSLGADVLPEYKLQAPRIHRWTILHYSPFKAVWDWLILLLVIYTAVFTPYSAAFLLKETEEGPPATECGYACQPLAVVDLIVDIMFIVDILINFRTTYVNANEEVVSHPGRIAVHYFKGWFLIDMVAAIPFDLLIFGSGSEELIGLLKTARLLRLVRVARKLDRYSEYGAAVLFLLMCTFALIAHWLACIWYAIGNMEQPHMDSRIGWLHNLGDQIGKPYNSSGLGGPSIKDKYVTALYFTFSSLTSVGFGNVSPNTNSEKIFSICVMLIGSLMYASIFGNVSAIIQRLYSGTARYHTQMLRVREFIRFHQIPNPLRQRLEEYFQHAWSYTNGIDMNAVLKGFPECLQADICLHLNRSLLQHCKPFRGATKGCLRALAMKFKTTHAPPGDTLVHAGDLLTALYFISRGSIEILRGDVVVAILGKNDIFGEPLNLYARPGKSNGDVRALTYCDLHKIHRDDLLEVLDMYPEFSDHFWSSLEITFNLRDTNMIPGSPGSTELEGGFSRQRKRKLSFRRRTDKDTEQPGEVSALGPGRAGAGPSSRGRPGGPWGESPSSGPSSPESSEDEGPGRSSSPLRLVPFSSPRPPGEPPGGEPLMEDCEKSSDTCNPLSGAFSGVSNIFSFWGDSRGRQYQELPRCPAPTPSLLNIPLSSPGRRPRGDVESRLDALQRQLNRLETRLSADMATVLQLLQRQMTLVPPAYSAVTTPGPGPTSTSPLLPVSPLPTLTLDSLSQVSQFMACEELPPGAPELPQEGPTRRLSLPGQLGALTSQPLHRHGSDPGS

Row | SMILES | hERG current change (%, negative = inhibition) at 10uM [%]
1 | Cc1cc(C)nc(N2CCN(C(=O)CCC(=O)Nc3nnc(CC(C)C)s3)CC2)n1 | -6.7
2 | CCN1CCCC1CN(Cc1cc2c(C)cc(C)cc2[nH]c1=O)C(=O)NC1CCCCC1 (stereo not drawn) | -76
3 | CCC(=O)C1CCCN(C(=O)CCc2nnc(-c3ccc4c(c3)OCO4)o2)C1 (stereo not drawn) | -8.82
4 | O=C(Nc1ccc2c(c1)CCC2)c1ccccc1Br | -12.9
5 | Cc1ccc(NC(=S)N(CCN(C)C)Cc2cccs2)cc1C | -46.7
6 | COc1cc(OC)cc(Oc2ccc(S(=O)(=O)N3CCCCC3)cc2[N+](=O)[O-])c1 | 1.5
7 | Cc1cc(NS(=O)(=O)c2cccs2)no1 | -3.03
8 | CCN1CCN(c2ccc(S(=O)(=O)N3CCCCC3)cc2NC(=O)C(C)Oc2ccc(F)cc2)CC1 (stereo not drawn) | -72.7
9 | CCc1ccc(N(CC(=O)NC2CCCCC2)C(=O)CNC(=O)c2ccco2)cc1 | -13.6
10 | CC(=O)Nc1cc(C(=O)N2CCC3(CC2)OCCO3)ccc1Sc1ccc(F)cc1 | 2.37
11 | CCc1nnc(NC(=O)CN2CCN(c3ccccc3F)CC2)s1.Cl | -12.9
12 | CC1(C)Oc2ccc3ccc(=O)oc3c2/C(=C/NCCO)C1=O | 5.11
13 | C=CCn1c(-c2cccc(OC)c2OC)n[nH]c1=S | -24.3
14 | Cc1c(C(=O)Nc2ccc3c4c(cccc24)CC3)cccc1[N+](=O)[O-] | 9.1
15 | Nc1nc(-c2ccccc2)c(-c2ccccc2)s1 | -2.18
16 | CCN1CCN(C(=O)c2ccccc2N(Cc2ccccc2)S(=O)(=O)c2ccc(C)cc2)CC1 | -53.2
17 | OCCCc1nc2ccccc2n1Cc1ccccc1 | 7.46
18 | COc1cc(/C=N/NC(=O)c2cc(C3CC3)[nH]n2)ccc1O | -12.7
19 | N#C/C(=C\c1cccnc1)c1ccc(Br)cc1 | -5.44
20 | CCCNC(=O)CCc1c(C)nc2c(c(C)nn2-c2ccc(C)cc2)c1C | -0.266
21 | CN(C)c1cc(NC(=O)CNC(C)(C)C)c2ccccc2n1.O=C(O)C(=O)O | -24.4
22 | Cc1ccc(S(=O)(=O)Nc2ccc(-c3ccc4nncn4n3)cc2)cc1 | -9.23
23 | O=C(O)CCCC(=O)OCCCCc1cccs1 | -2.23

Row | SMILES | hERG current change (%, negative = inhibition) at 10uM [%]
24 | Cc1ccc2c(CC(=O)N3CCOCC3)coc2c1 | 8.58
25 | Cc1cc(C)cc(C(=O)N2CCN(Cc3ccc4c(c3)OCO4)CC2)c1 | -20.1
26 | Cc1cc(NC(=O)C(=O)NCCN2CCN(C(=O)c3cccs3)CC2)ccc1Br | -63.7
27 | CC(C)Cn1c(SCC(=O)c2ccc(Cl)s2)nnc1-c1ccco1 | -76.7
28 | Cc1ccccc1NC(=O)CN1C(=O)NC(C)(CCc2ccccc2)C1=O (stereo not drawn) | 22.2
29 | COc1ccc(CC(=O)NNS(=O)(=O)c2ccc(F)cc2)cc1OC | 0.969
30 | CCOc1ccc2oc(=O)cc(CN3CCOCC3)c2c1 | -1.8
31 | Cc1cccc(-n2cc(CNCCN3CCOC3=O)c(-c3cccc(F)c3)n2)c1 | -16.4
32 | COc1ccc(CCNC(=O)CSc2ccc(Br)cc2)cc1OC | 23
33 | CC(C)NC(=O)c1ccc(S(=O)(=O)N(C)C)cc1 | 0.0301
34 | CSCC[C@H](NC(=O)OC(C)(C)C)c1nnc(SCC(=O)Nc2ccc(C)cc2C)o1 | -50.1
35 | O=c1[nH]nc(CNc2ccc(C(F)(F)F)cc2)c2ccccc12 | 1.92
36 | O=C(NCCS(=O)(=O)N1CCN(c2ccccc2)CC1)C1CC(=O)N(c2ccc(F)cc2)C1 (stereo not drawn) | -1.02
37 | COc1ccccc1N/C(=N/S(=O)(=O)c1ccc(Cl)cc1)c1ccccc1 | -35.1
38 | CCN(CCn1cccn1)C(=O)c1cc(COc2c(F)cccc2F)on1 | 0.76
39 | O=C(NCC1CCCO1)c1nc2c(nnn2Cc2ccccc2Cl)c(=O)[nH]1 (stereo not drawn) | -0.506
40 | Cc1ccc(C(=O)OCC(=O)N2CCOCC2)cc1 | 15.6
41 | Cc1nc(NC(=O)C(Cl)Cl)sc1C(=O)N(C)C | 5.44
42 | COc1ccc(CCNCc2cccc(C(F)(F)F)c2)cc1OC.O=C(O)C(=O)O | 0.584
43 | Cc1c(C(=O)NCCN2CCCC(O)C2)oc2c(F)cccc12 (stereo not drawn) | -1.78
44 | O=C(NC1CC2CCCC(C1)N2CC(=O)N1CCCc2ccccc21)C1CCCCC1 (stereo not drawn) | -70.6
45 | O=S(=O)(Nc1ccc(Cl)cc1)c1ccc2c(c1)CCO2 | -3.21
46 | O=C(NCCNCc1ccc(F)cc1)c1ccco1.O=C(O)C(=O)O | 9.99

Row | SMILES | hERG current change (%, negative = inhibition) at 10uM [%]
47 | CC1=C(C(=O)OC(C)(C)C)C(c2cccs2)NC(=O)N1 (stereo not drawn) | -0.0788
48 | COc1ccccc1N1CCN(c2cc(N3CCCC3)nc(C)n2)CC1 | -65.3
49 | COc1ccc(CN(C)Cc2c(O)ccc3ccccc23)cc1 | -24.7
50 | CCOC(=O)N1CCN(C(=O)C2CCN(C(=O)c3ccc(C(C)(C)C)cc3)CC2)CC1 | -31
51 | COc1ccc(OC)c(S(=O)(=O)N2Cc3ccccc3CC2C(=O)Nc2nccs2)c1 (stereo not drawn) | 22.2
52 | COc1cccc2cc(C(C)N(CCCN3CCOCC3)C(=S)Nc3cccc(C)c3)oc12 (stereo not drawn) | 14.8
53 | C(=N\N=C\c1cccs1)/c1cccs1 | -2.57
54 | CCC(C)NC(=O)CCC(=O)Nc1ccc2nc(N3CCOCC3)cc(C)c2c1 (stereo not drawn) | 2.55
55 | Cc1ccc(-c2cc(C(=O)N3CCOCC3)c3cc(C)ccc3n2)cc1 | -4.82
56 | O=C(NCc1nnc(SC/C=C/c2ccccc2)o1)c1ccco1 | -5.97
57 | CCCCc1ccc(NC(=O)C(C)CC)cc1 (stereo not drawn) | -50.5
58 | O=C(c1ccc(-c2ccccc2Cl)o1)N1CCN(S(=O)(=O)c2cccs2)CC1 | 15.9
59 | O=C(CN1C(=O)NC2(CCCC2)C1=O)N1CCN(S(=O)(=O)c2cccc(F)c2)CC1 | 22.2
60 | COP(=O)(OC)C(Nc1ccc([N+](=O)[O-])cc1)c1ccccc1 (stereo not drawn) | -36.1
61 | Cc1cc([N+](=O)[O-])nn1CC(=O)NCc1ccccc1 | 24.2
62 | CCN(CC(=O)Nc1ccc(Br)cc1)C(=O)Cc1cccc(F)c1 | -17.4
63 | Cc1cc(N2CCOCC2)n2cc(-c3ccccc3)nc2n1 | -50.1
64 | COc1ccc(CNC(=O)CSc2n[nH]c(N)n2)cc1OC | -77.5
65 | COc1ccc2[nH]c3c(NCCCOC(C)C)ncnc3c2c1 | 9.68
66 | CCCNCC1C(Oc2ccc(Cl)cc2)C(=O)N1c1ccccc1C (stereo not drawn) | -48.6
67 | CCN(CC)S(=O)(=O)c1ccc(OC)c(NC(=O)Cn2cnc3c2c(=O)n(C)c(=O)n3C)c1 | -41.3
68 | Cc1cccc(OCC(=O)N2CCN(Cc3ccc4c(c3)OCO4)CC2)c1.O=C(O)C(=O)O | -16.7
69 | Cn1c(SCC(=O)N2CCOCC2)nc2c(c1=O)SCC2 | 15.8

Row | SMILES | hERG current change (%, negative = inhibition) at 10uM [%]
70 | O=C(CNC(=O)c1cccnc1)N/N=C/c1cccnc1 | 8.4
71 | Cc1ccc(S(=O)(=O)/C(C#N)=C/c2c(Oc3ccc(Cl)cc3)nc3c(C)cccn3c2=O)cc1 | 19.3
72 | O=C(CNS(=O)(=O)c1ccc(Br)cc1)OCc1cc(=O)n2cc(Br)ccc2n1 | -26
73 | COC(=O)C1=C(C)N(Cc2ccccc2)C(=NCCc2ccccn2)N[C@H]1c1cccc(F)c1 | -60.4
74 | NC(=O)c1cc(S(=O)(=O)N2CCN(c3cccc(Cl)c3)CC2)cs1 | 28.1
75 | COC(=O)C1=C(N)Oc2cc(C)n(CCc3ccccc3)c(=O)c2C1c1cccnc1 (stereo not drawn) | -25.9
76 | Cc1ccc(Cn2c(Cc3ccccc3)nc3ccccc32)cc1 | -10.1
77 | C=C(C)Cn1c(=O)c2c(nc3n2CCCN3CCc2ccccc2)n(C)c1=O | -73.3
78 | Cn1c(SCC(=O)c2ccccc2)nnc1-c1ccco1 | -39.5
79 | CC1=C(C(=O)N2CCCC(C(=O)c3cccc(C(F)(F)F)c3)C2)OCCO1 (stereo not drawn) | 2.26
80 | CCOc1ccc2ccccc2c1CNCCc1ccc(S(N)(=O)=O)cc1.Cl | -73.1
81 | Cc1ccc2[nH]c(=O)c(C(c3nnnn3CCc3ccccc3)N3CCOCC3)cc2c1 (stereo not drawn) | -10.5
82 | O=C(CSc1ccccn1)N1CCN(c2ncc(C(F)(F)F)cc2Cl)CC1 | -63.9
83 | O=C(COc1ccccc1[N+](=O)[O-])N1CCC(Cc2ccccc2)CC1 | -16.1
84 | COc1ccc(N(CC(=O)NC2CCCCC2)C(=O)c2ccc(C)s2)c(OC)c1 | -18.1
85 | O=C(C[n+]1ccc(-c2nnc3n2CCC3)cc1)c1ccc(Cl)c(Cl)c1.[Br-] | -14
86 | Br.CCOC(=O)c1c(CSC(=N)N)n(-c2ccc(C)cc2)c2cc(Br)c(OC(C)=O)cc12 | -65.4
87 | CN(C)CCCN1c2ccccc2Sc2ccccc21.Cl | -28.1
88 | O=C(C1CCN(S(=O)(=O)c2ccc(Br)s2)CC1)N1CCN(c2ccccc2)CC1 | -10.5
89 | CSc1ccccc1NC(=O)COC(=O)Cn1cc(C(F)(F)F)ccc1=O | 4.23
90 | COc1ccc(C[C@H]2CN3C(=NC[C@@H]3Cc3ccc(O)cc3)N2C[C@H](C)NC(=O)c2ccc(C)c(Br)c2)cc1 | -77.9
